Drawing on PubChem BioAssay, this text covers inhibition for 39 compounds.

Values without a mark were called inactive. How the calls were made is not given here.

As usually defined, the inhibition is the relative decrease from the control value, in per cent.

Chain of Pantothenate synthetase (Mycobacterium tuberculosis (strain ATCC 25618 / H37Rv)) (P9WIL5 whole entry, looked up): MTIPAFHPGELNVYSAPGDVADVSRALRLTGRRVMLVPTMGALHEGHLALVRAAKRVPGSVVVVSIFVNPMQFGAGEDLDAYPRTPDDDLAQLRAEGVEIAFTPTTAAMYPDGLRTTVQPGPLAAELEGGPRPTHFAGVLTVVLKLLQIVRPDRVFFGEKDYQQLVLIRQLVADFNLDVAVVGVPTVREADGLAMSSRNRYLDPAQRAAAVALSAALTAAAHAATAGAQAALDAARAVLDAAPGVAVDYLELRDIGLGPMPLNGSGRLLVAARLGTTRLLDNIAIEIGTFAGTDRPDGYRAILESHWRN

This assay has as its target Pantothenate synthetase (Mycobacterium tuberculosis (strain ATCC 25618 / H37Rv)) (UniProt P9WIL5). The assay is described as follows: Recombinant Mtb pantothenate synthetase (PanC) inhibitors, coupled enzyme, confirmatory (AID 375).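 Further: 0% = full reaction with vehicle and 100% = no enzyme background.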 The settings on record: coupled enzyme assay; at 10 µM, active compounds read high.
With `Cc1ccc2[nH]c(=O)c(CN(CCCN3CCOCC3)C(=O)Nc3cccc(Cl)c3)cc2c1`, the inhibition was 0%.
With `Cc1ccc(C)c(Cn2c(=O)n(CCC(=O)NCc3ccco3)c(=O)c3sccc32)c1`, the inhibition is 9%.
The value for `CC(=O)OC(C(=O)NCc1ccco1)c1cccnc1` (centres undefined) was 0%.
Consider `CS(=O)(=O)N1CCc2cc(S(=O)(=O)Nc3ccc4oc5c(c4c3)CCCC5)ccc21`, for which the inhibition is 3%.
Consider `O=c1cnnc(NCc2ccccc2)[nH]1`, for which the inhibition was 0%.
The value for `Cc1nc(CNS(=O)(=O)c2ccc3c(c2)OCCO3)cs1` was 0%; that for `Cc1ccc(Cl)cc1NC(=O)CSc1nnc(C)n1-c1ccccc1` was 0%; that for `O=C(CSc1ncnc2nc[nH]c12)c1ccc(Cl)cc1` was 1%.
With `CCOc1nc(-c2ccncc2)nc2ccccc12`, the inhibition was 0%.
In the case of `O=C(Cn1c(=O)sc2ccccc21)NCCOc1ccccc1F` it was 0%; in that of `CC1CCN(c2oc(-c3cccc4ccccc34)nc2C#N)CC1`, 0%; in that of `Cc1c(NS(=O)(=O)c2ccc3c(c2)n(C)c(=O)n3C)c(=O)n(-c2ccccc2)n1C`, 2%.
As to `O=C(Nc1ccc2c(c1)OCO2)c1cncc(Br)c1`, the inhibition is 8%.
In the case of `Cn1c(=O)cc(OCC(=O)N2CCN(c3cccc(C(F)(F)F)c3)CC2)c2ccccc21`, the inhibition was 12%.
In the case of `CCOc1cc(C(=O)N2CCN(c3ccccc3)CC2)cc(OCC)c1OCC` it was 3%.
In the case of `C=CCn1c(SCc2cccc(C#N)c2)nnc1-c1ccccc1O` it was 0%; in that of `CC(C)(C)NC(=O)CN(Cc1cccs1)C(=O)c1csnn1`, 0%.
As to `CN(C)S(=O)(=O)c1ccc2c(c1)C(CC(=O)O)OC2=O` (centres undefined), the inhibition was 4%.
On to `Cc1nn(Cc2ccccc2)c2c1C(c1ccncc1)C(C#N)=C(N)O2` (centres undefined), for which the inhibition was 0%.
In the case of `Cc1cccc(OCC(=O)N2CCC(c3ccccc3)C2)c1` (centres undefined) it was 3%; in that of `CSCCC(NC(=O)c1occc1C)C(=O)O` (centres undefined), 0%; in that of `CN(C)c1nc(N(C)C)nc(N(C)C)n1`, 2%.
In the case of `O=C1N(CCCCN2C(=O)C3(OCCO3)c3ccccc32)c2ccccc2C12OCCO2`, the inhibition is 0%.
In the case of `CC(=O)NCCCCCCNC(C)=O` it was 0%; in that of `O=C(Cn1nnc(-c2ccncc2)n1)Nc1ccc2c(c1)CCC2`, 0%.
The value for `Cc1ccc(S(=O)(=O)NCC(c2cccnc2)N(C)C)cc1` (centres undefined) was 3%; that for `CC1CN(c2ccc(Oc3ccccc3)cc2)c2nc3c(c(=O)n(CC(N)=O)c(=O)n3C)n2C1` (centres undefined) was 3%.
Regarding `O=C(NCc1nnc(SCC(=O)N2CCCCCC2)o1)c1ccco1`, the inhibition is 8%.
Regarding `O=C(CN1C(=O)C2CC=C(Cl)CC2C1=O)Nc1ccc(C(=O)O)cc1` (centres undefined), the inhibition is 0%.
For the compound `Cc1ccc(CCSCC(=O)O)cn1`, the inhibition is 0%.
Take `COc1ccc(NC(=O)C(C)Oc2ccc(/C(C)=N\O)cc2)cc1` (centres undefined): the inhibition was 0%.
In the case of `Cc1c(C(=O)O)c(-c2ccccc2)nn1-c1ccccc1` it was 2%; in that of `O=C(c1cccc(F)c1)N1CCc2ccccc21`, 0%.
Turning to `CN(C=O)CP(=O)(O)CCN1CCCC1=O`, the inhibition is 0%.
Regarding `O=C(Nc1ncc2c(n1)CC(c1ccccc1)CC2=O)c1ccco1` (centres undefined), the inhibition was 3%.
As for `c1ccc(-c2cnc(CSc3ncnc4sccc34)o2)cc1`, the inhibition was 0%.
As for `CCN(CC)c1ccc(NC(=O)c2nc3nc(C)cc(C(F)F)n3n2)cc1`, the inhibition was 0%.
As for `COc1ccc(C)cc1NC(=O)CCC(=O)Nc1ccc2nc(N3CCN(C)CC3)cc(C)c2c1`, the inhibition was 0%.
As for `O=C(NCC1CCCO1)c1ccccc1-c1nc(-c2ccc(Cl)cc2)no1` (centres undefined), the inhibition is 1%.
